This is part of a sample that, as a whole, favours compounds with a hit. Of some 83,000 tested, about 20% had one in any assay.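 Each cell line was grown in a 96-well plate and treated with one concentration of compound for 48 hours. Values below 10 were considered active.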 Values without a mark were called inactive. Calls of active or inactive are those of the source.

The assay has as its system MDA-MB-435 melanoma. The experiment in a line: NCI-60 one-dose screen, 48 h (100 = growth as untreated, 0 = no growth, -100 = all killed). Conditions: 10 µM unless noted. As for the experimental part: Growth inhibition of the MDA-MB-435 human Melanoma tumor cell line is measured as a screen for anti-cancer activity. Cells are grown in 96 well plates and exposed to the test compound for 48 hours. Compounds are tested at a single concentration, which is 10^-5 M for most compounds. The reported endpoint is percent growth (GI% or GIPRCNT), where numbers from 0 - 100% represent growth inhibition, and numbers from -100% - 0 represent cell death. For example, a value of 40 represents 60% growth inhibition. A value of 0 means no net growth occurred over the course of the experiment. A value of -40 indicates 40% of cells at the beginning of the experiment died by the end of the experiment. A value of -100 means all cells are dead at the end of the experiment.
NCI-60 Human Tumor Cell Lines Screen was performed using the standard one-dose NCI protocol, which is described in more detail at https://dtp.cancer.gov/discovery_development/nci-60/default.htm.
Compounds with GIPRCNT values below 10 were considered active. Activity score was based on GIPRCNT using the following formula: […]
Score is 0 for GIPRCNT values of 100 or above, 50 for GIPRCNT values of 0, and 100 for GIPRCNT values of -100.
On to `CC[C@H](C)[C@H](NC(=O)c1ccccn1)C(=O)N(C)[C@H](C[C@@H](OC(C)=O)c1nc(C(=O)N[C@@H](Cc2ccccc2)C[C@H](C)C(=O)OC)cs1)C(C)C`, for which the growth was -25.3% (active). To `COC(=O)[C@@H](C)C[C@H](Cc1ccccc1)NC(=O)c1csc([C@@H](C[C@H](C(C)C)N(C)C(=O)C2(NC(=O)[C@H]3CCCCN3C)CC2)OC(C)=O)n1` belongs -28.8% (active); to `CCOC(=O)N[C@H]1CCc2c(Br)c(OC)c(OC)c(OC)c2-c2ccc(SC)c(=O)cc21`, -54.2% (active); to `Clc1cccc(N2COOC3(OOC2)C2CC4CC(C2)CC3C4)c1`, 73.3%. Turning to `COc1cc(/C=C/[N+](=O)[O-])c([N+](=O)[O-])cc1OC`, the growth is 14%. As for `C[S+]1C=Cc2ccccc2C1c1ccc(Cl)cc1` (stereo not given), the growth was 75%.

`CCCC(=O)O[C@@H]1C[C@H]2C[C@@H](O[C@@H]3O[C@@H](C)[C@@H](O)[C@@H](O)[C@H]3OC)C[C@@H](C[C@@H](C)/C=C/C=C\C[C@@H]3O[C@@H](C[C@@H]3C)[C@@H](O)C[C@H]3C[C@@]1(O)C(=O)O3)O2`: the growth was 59.1%. Regarding `CC1=C(CCCNS(C)(=O)=O)C2=C(C)C3(CC3)[C@@](C)(O)C(=O)C2=C1`, the growth is 11.7%. As for `O=[N+]([O-])c1ccc(OP(=O)(CCl)N(CCCl)CCCl)cc1` (stereo not given), the figure is 104%. In the case of `CC[C@]12C=CCN3CC[C@@]4(c5ccc(OC)cc5N(C)[C@H]4[C@@](O)(C(=O)OC)[C@@H]1OC(=O)CCCC[P+](c1ccccc1)(c1ccccc1)c1ccccc1)[C@@H]32`, the growth is -19.7% (active).

Consider `CCCC(C)C1(CC)C(=O)NC(=O)N(C)C1=O` (stereo not given), for which the growth was 97.9%. As to `Cn1cc(-c2csc(-c3cn(CCCCN4CCCCC4)c4ccccc34)n2)c2cccnc21`, the growth is -79.6% (active). As for `COC(=O)N[C@H]1CCc2c(Br)c(OC)c(OC)c(OC)c2-c2ccc(SC)c(=O)cc21`, the figure is -55.7% (active); as for `CC[C@]12C=CCN3CC[C@]4(C(=C(C(=O)OC)C1)Nc1cc(OC)c(OC(C)=O)cc14)[C@@H]32`, 3.75% (active). As for `O=C1CN=C(c2ccc(Cl)cc2)c2sccc2N1`, the figure is 109%; as for `Fc1cccc(NCOOC2(OOCNc3cccc(F)c3)CCCCC2)c1`, 101%. With `Oc1c(CCl)cc(Cl)cc1CCl`, the growth is 102%. Consider `CCCCCCCOC(C(=O)OCCN(CC)CC)(c1ccccc1)c1ccccc1`, for which the growth is 98.2%. As to `COc1ccc2c(c1)c(-c1nc(-c3cn(C)c4ncccc34)cs1)cn2CCCCN1CCCCC1`, the growth is -88.9% (active). As to `CNC12C3C4C1C1C2C3C41C(=O)N[C@H](C(=O)N(C)[C@H](C[C@@H](OC(C)=O)c1nc(C(=O)N[C@@H](Cc2ccccc2)C[C@H](C)C(=O)OC)cs1)C(C)C)C1CC1` (stereo not given in full), the growth is -18.5% (active). To `COc1cc2c(cc1OCc1ccccc1)C(CC(C)C)=[N+](C)CC2` belongs 96.6%; to `OCc1ccc2c(c1)OCO2`, 102%. `CC[C@H](C)[C@H](NC(=O)C12C3C4C1C1C2C3C41NC(C)=O)C(=O)N(C)[C@H](C[C@@H](OC(C)=O)c1nc(C(=O)N[C@@H](Cc2ccccc2)C[C@H](C)C(=O)OC)cs1)C(C)C` (stereo not given in full): the growth is -32.9% (active). With `CC(=O)O[C@H](C[C@H](C(C)C)N(C)C(=O)[C@@H](NC(=O)[C@H]1CCCCN1C)C(C)C)c1cccc(C(=O)N[C@@H](Cc2ccccc2)C[C@H](C)C(=O)O)n1`, the growth is -37.7% (active).

With `Cc1cnc(/C=C/C(=O)O)cc1-c1cc2c(cc1C)C(C)(C)CCC2(C)C`, the growth is 83.8%. Turning to `C=CCCCN=C=S`, the growth was 61.2%. Regarding `COc1ccc(-n2c(C)nc3cc(OC)c(OC)cc3c2=O)cc1OC`, the growth is 104%.

Regarding `c1cnc2[nH]cc(-c3csc(-c4cn(CCCCN5CCCCC5)c5ccccc45)n3)c2c1`, the growth is 80.5%.

With `C[C@@]1(CCCCCCCCCc2ccc(O)cc2)C[C@]2(C)OC(=O)C[C@@H]2OO1`, the growth was 109%. Turning to `Clc1ccc(COC(Cn2ccnc2)c2ccc(Cl)cc2Cl)cc1` (stereo not given), the growth was 27.5%.

`CC1(C)CN1P(=O)(N1CC1(C)C)N1CC1(C)C` (stereo not given): the growth was 124%. As to `CC(=O)ONc1ccc([N+](=O)[O-])c(C(F)(F)F)c1`, the growth is 105%. With `C[C@]12CCc3sc(NCCc4ccccc4)nc3C1=CC[C@@H]1[C@@H]2CC[C@]2(C)C(=O)CC[C@@H]12`, the growth is 58.1%. Regarding `CC(=O)Nc1nc2c(s1)CC[C@@]1(C)C2=CC[C@H]2[C@@H]3CC[C@H](O)[C@@]3(C)CC[C@@H]21`, the growth is 5.93% (active).

Take `C[C@@H]1CCC2[C@@H](C)[C@H](OC(=O)CCC(=O)NCCNC(=O)Cc3cc(=O)oc4cc(N(C)C)ccc34)O[C@@H]3O[C@]4(C)CC[C@@H]1C23OO4` (stereo not given in full): the growth is 19.2%.

For the molecule `COC(=O)[C@@H](C)C[C@H](Cc1ccc(F)cc1)NC(=O)c1csc([C@@H](C[C@H](C(C)C)N(C)C(=O)[C@@H](NC(=O)[C@H]2CCCCN2C)C(C)C)OC(C)=O)n1`, the growth was -28.8% (active). On to `CCN(CCO)C(Cc1ccccc1)c1ccccc1` (stereo not given), for which the growth is 94.4%. For the molecule `O=C(NCCN1CC1)C(=O)NCCN1CC1`, the growth is 106%.

In the case of `Cn1cc(C=O)c2nccnc21`, the growth was 106%. Regarding `COc1cccc2c1c(C(=O)C(=O)Nc1ccn[nH]1)cn2Cc1ccc(F)cc1`, the growth was 121%.

Values taken from PubChem BioAssay (NCI).
